Compounds without any hit were thinned out: in the full panel of roughly 79,000, 15% have a hit. Cut-off read from the data, not from the text of the source: active = growth inhibition above about 70%; inactive = the rest.
Legend:
[1] = NCI Yeast Anticancer Drug Screen. Data for the rad50 strain (AID 155);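 note: 0% = growth of vehicle-only cultures of the same strain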; conditions: S. cerevisiae rad50 strain growth inhibition; at 50.0 µM; hits give high values
How it was run: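 Genetically altered yeast (DNA repair pathway); compound treatment; growth inhibition vs vehicle ctrl.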

[2] = NCI Yeast Anticancer Drug Screen. Data for the mec2-1 strain (AID 157); conditions: S. cerevisiae mec2-1 strain, at 50.0 µM, hits give high values
How it was run: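 Using mec2-1 yeast: add compound, measure growth, express inhibition versus vehicle-treated cultures.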

[3] = NCI Yeast Anticancer Drug Screen. Data for the sgs1 mgt1 strain (AID 161);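 note: 0% = growth of cultures given vehicle only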; conditions: S. cerevisiae sgs1 mgt1 strain, at 50.0 µM, hits give high values
How it was run: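 This yeast growth screen uses a strain with defined DNA-repair lesions; compound-treated growth is compared with vehicle-treated growth.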

[4] = NCI Yeast Anticancer Drug Screen. Data for the cln2 rad14 strain (AID 165);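 note: 0% = growth equal to vehicle treated cultures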; conditions: S. cerevisiae cln2 rad14 strain, at 50.0 µM, hits give high values
How it was run: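 Yeast strain cln2 rad14, bearing defects in cell cycle control and DNA repair, serves as the test system; values reflect growth inhibition compared with vehicle.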

[5] = NCI Yeast Anticancer Drug Screen. Data for the bub3 strain (AID 167); conditions: S. cerevisiae bub3 mutant strain, at 50.0 µM, hits give high values
How it was run: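 Yeast carrying a defined mutation is treated with each compound, and growth is compared with that of vehicle-exposed cells to give inhibition.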

[6] = NCI Yeast Anticancer Drug Screen. Data for the mlh1 rad18 strain (AID 175); conditions: S. cerevisiae mlh1 rad18 strain growth inhibition; at 50.0 µM; hits give high values
How it was run: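 Steps: expose repair-defective yeast to compound; measure growth; express inhibition against vehicle-treated controls.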

Measured: growth inhibition

NNC(=O)CC(=O)Nc1ccc(S(=O)(=O)c2ccc(NC(=O)CC(=O)NN)cc2)cc1
inactive: [1] 16.6% | [2] 12.7% | [3] 18.6% | [4] 30.1% | [5] 25.4% | [6] -1%

CCOC(=O)NC(=S)C1=C(N2CCOCC2)CCC1
inactive: [1] -16.1% | [2] -34.4% | [3] 1.95% | [4] 7.25% | [5] -28.4% | [6] 6.45%

COC(=O)CCc1cc(=O)oc2c3c(cc(OC)c12)OC1OC(=O)CC31 (stereo not given)
inactive: [1] -24% | [2] -22.3% | [3] -19.1% | [4] 6.4% | [5] -20.1% | [6] -7.25%

C/C=C/CNc1ccc(C)cc1
inactive: [1] 30.5% | [2] 20.9% | [3] 25.7% | [4] 28.4% | [5] 2.2% | [6] 22.8%

OCCCCN1CCCCC1
inactive: [1] -1% | [2] -1.95% | [3] -13.2% | [4] 2.5% | [5] -0.85% | [6] -5.05%

COC(=O)[C@@]12CN(C)[C@@H](C(C)(C)C)N1C(=O)OC2c1ccccc1 (stereo not given in full)
inactive: [1] 24.4% | [2] -25.4% | [3] -23.1% | [4] -1.8% | [5] 36.6% | [6] -8.35%

C#Cc1cccc(N=Cc2cc(Cl)cc(C)c2O)c1
inactive: [1] 16.1% | [2] 10.8% | [3] 36.5% | [4] 10.1% | [5] 37.7% | [6] 33.7%

COc1ccc(/C=C/C=C/C(=O)O)cc1OC
inactive: [1] -2.8% | [2] -9.7% | [3] -12.4% | [4] 5.85% | [5] 2.8% | [6] 15.1%

COC1(OC)C2(Cl)C3=CCCC=C3C1(Cl)C(Cl)=C2Cl
inactive: [1] 27.5% | [2] 9.45% | [3] 11.7% | [4] 29.8% | [5] 15.6% | [6] -6.65%

Cc1cccc2c(C(=O)O)c3cccc(C)c3nc12
inactive: [1] 2.9% | [2] -0.15% | [3] 8.35% | [4] 18.6% | [5] 5.3% | [6] -3.95%

CCOC(=O)CN
inactive: [1] -0.25% | [2] 7.7% | [3] 2.15% | [4] -0.4% | [5] -2% | [6] 14.1%

CCc1cnc(N)nc1N
inactive: [1] -0.6% | [2] 4.75% | [3] 5.85% | [4] 1.95% | [5] 0.95% | [6] 0.65%

Cn1cnc(N)c1C(N)=S
inactive: [1] 4.65% | [2] 7.5% | [3] -8.6% | [4] -8.55% | [5] 7.9% | [6] 1.1%

CC(=O)c1ccccc1NS(=O)(=O)c1ccc2nc(C)n(NS(=O)(=O)c3ccccc3C(C)=O)c(=O)c2c1
inactive: [1] 43.5% | [2] 19.6% | [3] -5.25% | [4] 7.2% | [5] 4.55% | [6] 28.6%

C/C(=N\Nc1cc(C)nc2cc3c(cc12)OCO3)c1cn(C)n(-c2ccccc2)c1=O
inactive: [1] 19.9% | [2] 54.5% | [3] 21.6% | [4] 34.9% | [5] 12.4% | [6] 39.1%

O=C(c1ccccc1)c1ccc2ccccc2c1C(=O)O
inactive: [1] -8.25% | [2] 9.6% | [3] 4.85% | [4] -69.3% | [5] -5.65% | [6] -17%

CCOC(=O)CC(NC(=O)CC(N)C(=O)O)C(=O)OCC (stereo not given)
inactive: [1] 7.15% | [2] 3% | [3] -2.7% | [4] -1.25% | [5] -0.3% | [6] -3.25%

CCC(=O)C12OC3OC(C)(C)OC3C1OC(C)(C)O2 (stereo not given)
inactive: [1] 0.25% | [2] 0.75% | [3] -15.2% | [4] 25.1% | [5] -1.9% | [6] 4.7%

C[n+]1c(/C=C/C=C/c2ccccc2)oc2ccccc21
inactive: [1] -38.3% | [2] -2.25% | [3] -22.6% | [4] -11.2% | [5] 5.8% | [6] 9.7%

COc1ccc(C)c2c1CCCC2
inactive: [1] -8.6% | [2] 9.75% | [3] -5.05% | [4] -60.2% | [5] -6.8% | [6] -14.5%
